Conditions in all cases: mRNA level, 48 h; actives raise or lower the signal
Read-out in assay [1]: JUN Transcription Factor, JUN (gene 3725)
Description: LTEA_HepaRG_JUN: Life Technologies and Expression Analysis (LTEA) Assay for JUN Transcription Factor using HepaRG (AID 2283513). The gist of the method:
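mRNA measured by TaqMan qRT-PCR after 48 h chemical exposure of HepaRG cultures; normalization to three housekeeping genes. Duplicate eight-point half-log curves from 100 uM in 0.5% DMSO; gain or loss fitted against DMSO baseline.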

Read-out in assay [2]: Lipase C (LIPC), LIPC (gene 3990)
Description: LTEA_HepaRG_LIPC: Life Technologies and Expression Analysis (LTEA) Assay for Lipase C (LIPC) using HepaRG (AID 2283514). The method in brief: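 In this multiplexed gene-expression screen, human HepaRG cultures received test chemicals for 48 h across eight concentrations with 100 uM highest, in duplicate. Values reflect LIPC mRNA induction or suppression versus DMSO vehicle, from normalized qRT-PCR.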

Read-out in assay [3]: Lipoprotein lipase (LPL), LPL (gene 4023)
The assay is described as follows: LTEA_HepaRG_LPL: Life Technologies and Expression Analysis (LTEA) Assay for Lipoprotein lipase (LPL) using HepaRG (AID 2283515). The method in brief:
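Concentration-response testing used half-log steps from 100 uM in 0.5% DMSO on human HepaRG cells, 48 h, duplicate wells. Phenobarbital 1 mM served as induction control; LPL mRNA was normalized to ACTB, GAPDH, POLR2A.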

Read-out in assay [4]: MicroRNA 122 (MIR122), gene 406906
The assay is described as follows: LTEA_HepaRG_MIR122: Life Technologies and Expression Analysis (LTEA) Assay for MicroRNA 122 (MIR122) using HepaRG (AID 2283516). Also: the transcript read is the microRNA miR-122. The gist of the method: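 Expression measured by microfluidic qRT-PCR with three housekeeping genes for normalisation, after 48 h treatment of HepaRG cultures. Eight concentrations (top 100 uM, half-log steps, 0.5% DMSO vehicle) in duplicate; gain or loss fitted relative to vehicle.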

Read-out in assay [5]: matrix metalloproteinase-10 (MMP10), MMP10 (gene 4319)
Description: LTEA_HepaRG_MMP10: Life Technologies and Expression Analysis (LTEA) Assay for matrix metalloproteinase-10 (MMP10) using HepaRG (AID 2283517). The gist of the method:
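In differentiated HepaRG cultures kept in 0.5% DMSO, test chemicals act for 48 h over an eight-point range with a top dose of 100 uM. Expression is then quantified by TaqMan RT-PCR against ACTB, GAPDH and POLR2A.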

Read-out in a further assay: MYC, MYC (gene 4609)
The assay is described as follows: LTEA_HepaRG_MYC: Life Technologies and Expression Analysis (LTEA) Assay for MYC using HepaRG (AID 2283518). The method in brief: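 MYC transcript changes, up or down relative to 0.5% DMSO, from TaqMan qRT-PCR normalized to three housekeeping genes. Human HepaRG cultures received chemicals for 48 h at eight half-log concentrations up to 100 uM, in duplicate.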

Read-out in assay [6]: matrix metalloproteinase-3 (MMP3), MMP3 (gene 4314)
Description: LTEA_HepaRG_MMP3: Life Technologies and Expression Analysis (LTEA) Assay for matrix metalloproteinase-3 (MMP3) using HepaRG (AID 2283519). The gist of the method: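 Human liver HepaRG cultures received chemicals (top concentration 100 uM, 0.5% DMSO) for 48 h in duplicate. MMP3 mRNA induction or loss was then assessed via TaqMan qRT-PCR with housekeeping-gene normalisation.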

Read-out in assay [7]: Paternally Expressed 10 (PEG10), PEG10 (gene 23089)
The assay is described as follows: LTEA_HepaRG_PEG10: Life Technologies and Expression Analysis (LTEA) Assay for Paternally Expressed 10 (PEG10) using HepaRG (AID 2283520).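 As to AC50: PEG10 transcript by qRT-PCR normalised to ACTB GAPDH and POLR2A.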 The gist of the method:
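PEG10 transcript measured by Fluidigm qRT-PCR, normalized to three housekeeping genes, in HepaRG cells treated 48 h (highest 100 uM, half-log steps, 0.5% DMSO vehicle). Cells plated 48 h before switching to serum-free induction medium.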

Read-out in assay [8]: Nuclear factor NF-kappa-B p105 subunit (Homo sapiens) (UniProt P19838)
The assay is described as follows: LTEA_HepaRG_NFKB1: Life Technologies and Expression Analysis (LTEA) Assay for Nuclear Factor Kappa B Subunit 1 (NFKB1) using HepaRG (AID 2283521).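 Also: TaqMan qRT-PCR transcript normalised to ACTB GAPDH and POLR2A housekeeping genes.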 The gist of the method: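 Differentiated human HepaRG cells in serum-free induction medium with 0.5% DMSO were exposed for 48 h to eight half-log concentrations, top 100 uM, in duplicate. NFKB1 mRNA measured by Fluidigm TaqMan qRT-PCR, normalised to ACTB, GAPDH and POLR2A; bidirectional fit versus DMSO.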

Read-out in assay [9]: Protein phosphatase 2A (PPP2R4), PTPA (gene 5524)
Description: LTEA_HepaRG_PPP2R4: Life Technologies and Expression Analysis (LTEA) Assay for Protein phosphatase 2A (PPP2R4) using HepaRG (AID 2283522). The gist of the method: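 Expression was quantified by Fluidigm qRT-PCR normalised to three housekeeping genes after 48 h treatment. Human HepaRG cells received an 8-point series from 100 µM downward by half-logs, in duplicate with 0.5% DMSO vehicle and 1 mM phenobarbital as induction control.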

Read-out in assay [10]: Phosphatase and tensin (PTEN), PTEN (gene 5728)
Description: LTEA_HepaRG_PTEN: Life Technologies and Expression Analysis (LTEA) Assay for Phosphatase and tensin (PTEN) using HepaRG (AID 2283523). The gist of the method: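 Expression of PTEN is quantified in the human liver line HepaRG following two days of dosing (top concentration 100 uM, half-log dilutions, 0.5% DMSO). Values derive from bidirectional curve fitting relative to DMSO controls.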

Read-out in assay [11]: solute carrier (SLC22A1), SLC22A1 (gene 6580)
The assay is described as follows: LTEA_HepaRG_SLC22A1: Life Technologies and Expression Analysis (LTEA) Assay for solute carrier (SLC22A1) using HepaRG (AID 2283524). The gist of the method:
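Transcript induction or suppression of SLC22A1 in human HepaRG cultures is scored after 48 h chemical treatment, with DMSO (0.5%) as baseline for bidirectional fitting. Concentrations span eight half-log points topping at 100 uM.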

Read-out in assay [12]: Pyruvate Dehydrogenase Kinase 4 (PDK4), PDK4 (gene 5166)
Description: LTEA_HepaRG_PDK4: Life Technologies and Expression Analysis (LTEA) Assay for Pyruvate Dehydrogenase Kinase 4 (PDK4) using HepaRG (AID 2283525). The gist of the method: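 Eight-point, half-log concentration series (max 100 uM, 0.5% DMSO) applied to differentiated HepaRG cells for 48 h in duplicate. Endpoint: PDK4 mRNA induction or repression by qRT-PCR against DMSO baseline.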

Read-out in assay [13]: NAD(P)H dehydrogenase [quinone] 1 (NQO1), NQO1 (gene 1728)
The assay is described as follows: LTEA_HepaRG_NQO1: Life Technologies and Expression Analysis (LTEA) Assay for NAD(P)H dehydrogenase [quinone] 1 (NQO1) using HepaRG (AID 2283526). The method in brief:
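NQO1 transcript induction or loss measured by TaqMan qRT-PCR, referenced to three housekeeping genes and fitted bidirectionally against 0.5% DMSO. HepaRG cultures exposed 48 h, duplicate, eight-point half-log series, top 100 uM.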

Read-out in assay [14]: Nuclear factor erythroid 2-related factor 2 (Homo sapiens) (UniProt Q16236)
The assay is described as follows: LTEA_HepaRG_NFE2L2: Life Technologies and Expression Analysis (LTEA) Assay for Nuclear factor erythroid 2-related factor 2 (NFE2L2) Transcription Factor using HepaRG (AID 2283527).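 As to outcome: TaqMan qRT-PCR transcript level normalised to ACTB GAPDH and POLR2A housekeeping genes.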 The gist of the method: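 Human liver HepaRG line treated in duplicate for 48 h with an eight-point series topping at 100 uM. Gene expression of NFE2L2 by qRT-PCR, bidirectionally fitted against the vehicle control.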

Read-out in assay [15]: succinate dehydrogenase complex iron sulfur subunit B (SDHB), SDHB (gene 6390)
The assay is described as follows: LTEA_HepaRG_SDHB: Life Technologies and Expression Analysis (LTEA) Assay for succinate dehydrogenase complex iron sulfur subunit B (SDHB) using HepaRG (AID 2283528). The gist of the method:
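HepaRG cells (~100,000/well, plated 48 h) exposed in duplicate for 48 h in serum-free induction medium to 8-point half-log series from 100 uM in 0.5% DMSO; mRNA by qRT-PCR normalised to ACTB, GAPDH, POLR2A; bidirectional fit versus DMSO.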

Read-out in assay [16]: Signal transducer and activator of transcription 3 (Homo sapiens) (UniProt P40763)
Description: LTEA_HepaRG_STAT3: Life Technologies and Expression Analysis (LTEA) Assay for Signal transducer and activator of transcription (STAT3) using HepaRG (AID 2283529). The method in brief:
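In this transcriptional endpoint, HepaRG cultures receive test chemicals at up to 100 uM for 48 h, tested in duplicate. STAT3 mRNA is normalized to ACTB, GAPDH and POLR2A.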

Read-out in assay [17]: solute carrier (SLCO1B1), SLCO1B1 (gene 10599)
The assay is described as follows: LTEA_HepaRG_SLCO1B1: Life Technologies and Expression Analysis (LTEA) Assay for solute carrier (SLCO1B1) using HepaRG (AID 2283530). The method in brief:
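SLCO1B1 transcript levels were quantified by TaqMan qRT-PCR using three housekeeping genes for normalization. This followed 48 h chemical exposure (100 uM top, half-log, 8 points, 0.5% DMSO) of HepaRG liver cells, with gain or loss fitted relative to DMSO.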

Read-out in assay [18]: sulfotransferase 2A1 (SULT2A1), SULT2A1 (gene 6822)
The assay is described as follows: LTEA_HepaRG_SULT2A1: Life Technologies and Expression Analysis (LTEA) Assay for sulfotransferase 2A1 (SULT2A1) using HepaRG (AID 2283531). The method in brief:
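Expression change of SULT2A1, by qRT-PCR with three housekeeping-gene normalization, was scored bidirectionally versus DMSO. Cells: differentiated HepaRG, dosed in duplicate for 48 h across 8 points, highest 100 µM, half-log dilution, 0.5% DMSO.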

Read-out in assay [19]: Transforming Growth Factor (TGFA), TGFA (gene 7039)
Description: LTEA_HepaRG_TGFA: Life Technologies and Expression Analysis (LTEA) Assay for Transforming Growth Factor (TGFA) using HepaRG (AID 2283532). The method in brief:
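Gene expression of TGFA was quantified by qRT-PCR after human HepaRG cells were treated for 48 h with test chemicals (eight concentrations, highest 100 uM, 0.5% DMSO). Activity in either direction was fitted relative to DMSO.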

Some compounds were tested as several samples or in several runs, with calls that do not always agree. Active and inactive are the calls of the source. The calls were made as follows: active = hit-call score of the fitted dose curve at least 0.9, where 1 is the maximum; inactive = score below 0.9.

Nuclear factor erythroid 2-related factor 2 (Homo sapiens), sequence (Q16236 whole entry, looked up): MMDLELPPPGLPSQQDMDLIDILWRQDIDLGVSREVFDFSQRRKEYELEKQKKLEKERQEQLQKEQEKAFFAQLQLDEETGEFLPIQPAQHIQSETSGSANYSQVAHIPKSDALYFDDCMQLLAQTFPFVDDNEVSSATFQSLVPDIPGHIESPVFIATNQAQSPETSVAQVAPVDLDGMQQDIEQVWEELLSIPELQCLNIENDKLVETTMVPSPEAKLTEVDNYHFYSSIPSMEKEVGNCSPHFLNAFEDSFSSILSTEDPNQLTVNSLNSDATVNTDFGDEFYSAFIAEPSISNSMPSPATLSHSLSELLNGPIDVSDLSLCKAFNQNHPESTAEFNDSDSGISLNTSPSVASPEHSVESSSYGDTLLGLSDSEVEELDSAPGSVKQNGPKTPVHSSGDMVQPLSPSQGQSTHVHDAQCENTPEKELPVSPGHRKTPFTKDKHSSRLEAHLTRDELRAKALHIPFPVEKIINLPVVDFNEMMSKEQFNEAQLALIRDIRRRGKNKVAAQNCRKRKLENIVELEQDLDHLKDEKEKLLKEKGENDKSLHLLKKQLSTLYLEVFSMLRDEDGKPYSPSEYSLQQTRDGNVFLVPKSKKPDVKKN
Nuclear factor NF-kappa-B p105 subunit (Homo sapiens), sequence (P19838 whole entry, looked up): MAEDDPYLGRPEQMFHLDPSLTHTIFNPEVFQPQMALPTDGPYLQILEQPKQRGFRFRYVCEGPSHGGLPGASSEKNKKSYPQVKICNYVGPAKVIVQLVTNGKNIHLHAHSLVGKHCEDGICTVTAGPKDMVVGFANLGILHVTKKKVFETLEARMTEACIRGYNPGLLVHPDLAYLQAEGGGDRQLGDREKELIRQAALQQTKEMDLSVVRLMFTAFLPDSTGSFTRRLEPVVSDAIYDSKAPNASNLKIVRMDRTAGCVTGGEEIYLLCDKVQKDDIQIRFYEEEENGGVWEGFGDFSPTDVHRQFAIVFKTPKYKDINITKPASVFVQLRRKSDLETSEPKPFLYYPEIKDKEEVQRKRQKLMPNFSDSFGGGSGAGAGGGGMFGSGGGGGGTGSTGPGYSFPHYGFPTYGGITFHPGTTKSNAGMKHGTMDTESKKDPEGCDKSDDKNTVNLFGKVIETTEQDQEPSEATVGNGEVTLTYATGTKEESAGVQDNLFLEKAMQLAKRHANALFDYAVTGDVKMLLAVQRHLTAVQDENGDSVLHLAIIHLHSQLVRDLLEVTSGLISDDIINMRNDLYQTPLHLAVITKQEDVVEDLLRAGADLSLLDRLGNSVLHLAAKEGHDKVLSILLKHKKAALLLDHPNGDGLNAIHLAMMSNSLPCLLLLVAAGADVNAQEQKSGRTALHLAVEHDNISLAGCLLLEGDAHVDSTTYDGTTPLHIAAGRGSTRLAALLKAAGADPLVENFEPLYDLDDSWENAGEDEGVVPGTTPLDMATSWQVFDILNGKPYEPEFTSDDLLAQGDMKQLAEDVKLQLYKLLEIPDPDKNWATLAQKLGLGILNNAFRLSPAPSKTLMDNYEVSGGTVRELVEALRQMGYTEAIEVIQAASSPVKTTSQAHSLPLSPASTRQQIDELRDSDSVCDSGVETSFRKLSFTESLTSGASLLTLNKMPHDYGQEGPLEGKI
Signal transducer and activator of transcription 3 (Homo sapiens), sequence (P40763 whole entry, looked up): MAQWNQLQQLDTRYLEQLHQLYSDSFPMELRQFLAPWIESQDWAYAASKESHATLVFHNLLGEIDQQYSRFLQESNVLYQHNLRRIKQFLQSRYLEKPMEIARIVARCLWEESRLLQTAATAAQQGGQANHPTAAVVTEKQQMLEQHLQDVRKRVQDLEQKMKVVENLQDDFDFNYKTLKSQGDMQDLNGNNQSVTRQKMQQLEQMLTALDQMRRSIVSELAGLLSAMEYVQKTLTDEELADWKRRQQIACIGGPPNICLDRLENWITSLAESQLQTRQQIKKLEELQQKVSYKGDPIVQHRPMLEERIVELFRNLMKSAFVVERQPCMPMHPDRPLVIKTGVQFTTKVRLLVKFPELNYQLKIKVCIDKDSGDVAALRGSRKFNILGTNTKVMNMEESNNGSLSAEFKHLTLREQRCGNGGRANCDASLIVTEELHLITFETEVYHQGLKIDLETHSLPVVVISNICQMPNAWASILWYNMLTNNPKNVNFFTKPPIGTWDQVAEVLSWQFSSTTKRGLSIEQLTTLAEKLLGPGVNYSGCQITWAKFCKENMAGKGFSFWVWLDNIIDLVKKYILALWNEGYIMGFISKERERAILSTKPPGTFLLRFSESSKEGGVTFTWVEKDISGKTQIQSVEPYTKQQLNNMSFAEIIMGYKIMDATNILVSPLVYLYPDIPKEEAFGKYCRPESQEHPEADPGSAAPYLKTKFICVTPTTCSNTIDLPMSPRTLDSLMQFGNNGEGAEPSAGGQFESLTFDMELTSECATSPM

As for `CC(C)(C)C(O)C(Oc1ccc(Cl)cc1)n1cncn1` (stereo unspecified), the outcome was “inactive” in assay [1]; “inactive” in [2]; “inactive” in assay [3]; “inactive” in [4]; “inactive” in assay [5]; “inactive” with MYC, MYC (gene 4609). Further, the result in [6], in assay [7], in assay [8], in assay [9], in [10] and in [11] was inactive. Besides, the compound was classed as inactive in assay [12], in assay [13], in assay [14], in [15], in [16] and in assay [17]. For the same compound, the result in [18] and in assay [19] was inactive. Besides, the concentration at half-maximal activity (AC50) was 50 µM (active) in assay [6], 1.4 µM (active) in assay [7] and 9.92 µM (active) in assay [14].

As to `O=[N+]([O-])c1c(Cl)c(Cl)c(Cl)c(Cl)c1Cl`, the outcome in [1] was “inactive”; in assay [2], “inactive”; in assay [3] it was “inactive”; in assay [4], “inactive”; in assay [5] it was “inactive”; with MYC, MYC (gene 4609) it was “inactive”. Further, the outcome in assay [8], in [9], in assay [10], in [11], in assay [12] and in assay [13] was inactive. Also, the call in [14], in assay [15], in assay [16], in [17], in [18] and in assay [19] was inactive. For the same compound, the AC50 was 50 µM (active) in assay [6] and 69.8 µM (active) in assay [7].

On to `O=C(O)COc1ccc(Cl)cc1Cl`, for which the outcome is “inactive” in assay [1]; “inactive” in assay [2]; “inactive” in assay [4]; “inactive” in assay [5]; “inactive” in the assay with MYC, MYC (gene 4609); “inactive” in [6]. The compound was classed as inactive in assay [9], in [10], in assay [11], in [13], in assay [14] and in assay [15]. In addition, the compound was called inactive in assay [16], in [17], in [18] and in [19]. The AC50 was 10.1 µM (active) in assay [7] and 38.5 µM (active) in assay [12].

As a reminder, the AC50 is the midpoint of the concentration-response curve, whichever way the signal moves.
